Source: PubChem BioAssay (NCI)
The panel holds about 83,000 compounds, 20% with a hit somewhere; the sample as a whole holds those more often.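 Single-dose data. Exposure time 48 hours. Values below 10 considered active.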 Values without a mark were called inactive. Active and inactive are the calls of the source.

Legend:
Test in all cases: NCI-60 one-dose screen, 48 h (100 = growth as untreated, 0 = no growth, -100 = all killed)
Settings in all cases: 10 µM unless noted
SK-MEL-2 melanoma = system: SK-MEL-2 melanoma
EKVX NSCLC = system: EKVX NSCLC
SN12C renal = system: SN12C renal
UO-31 renal = system: UO-31 renal
TK-10 renal = system: TK-10 renal
ACHN renal = system: ACHN renal
CAKI-1 renal = system: CAKI-1 renal
A498 renal = system: A498 renal
CCRF-CEM leukemia = system: CCRF-CEM leukemia
MOLT-4 leukemia = system: MOLT-4 leukemia

Structure (SMILES) | growth (SK-MEL-2 melanoma) | growth (EKVX NSCLC) | growth (SN12C renal) | growth (UO-31 renal) | growth (TK-10 renal) | growth (ACHN renal) | growth (CAKI-1 renal) | growth (A498 renal) | growth (CCRF-CEM leukemia) | growth (MOLT-4 leukemia)
COc1ccc(-c2cc3c4c(nc5ccccc5c4c2)CC(c2cc(OC)c(OC)c(OC)c2)O3)cc1 (stereo not given) | 66.3% | 65% | 32.3% | -26.3% (active) | 7.8% (active) | -46% (active) | 1.26% (active) | 70.4% | 99.1% | 102%
Cc1ccc2c(n1)C(=O)C(Cl)=C(Nc1ccccc1C(C)C)C2=O | 64% | 95.8% | 23.7% | 57% | 165% | 49.2% | 35% | 99.7% | 35.7% | 31.9%
CN1CCN(Cc2ccc(NC(=O)c3ccc(C(C)(C)C)c(C#Cc4cnc5cccnn45)c3)cc2C(F)(F)F)CC1 | 33.7% | -32.8% (active) | -67.4% (active) | -47% (active) | -93.8% (active) | -75.2% (active) | -45.1% (active) | 75.5% | -36.7% (active) | -57% (active)
CC(=O)CC(c1cccs1)c1c(-c2ccccc2)[nH]c2ccccc12 (stereo not given) | 94.6% | 72.6% | 93% | 71.5% | 134% | 89.9% | 39.4% | 84% | 92.6% | 86.9%
Cc1ccc(S(=O)(=O)N/N=C/C2(c3ccccc3)CC2)cc1 | 126% | 99% | 98.7% | 93.2% | 120% | 109% | 92.6% | 86.6% | 88.5% | 90.5%
O=C1NC(=O)C(c2ccccc2)(c2ccccc2)N1Cc1cn(-c2c3ccccc3nc3ccccc23)nn1 | 97.9% | 80.4% | 83.6% | 62.4% | 74.9% | 81.5% | 73.5% | 77.7% | 64.6% | 53.5%
O=C(COc1ccc(/C=C2\Cc3ccc(Cl)cc3C2=O)cc1)Nc1nc2ccccc2s1 | 122% | 117% | 102% | 69.1% | 151% | 94.2% | 92.3% | 130% | 73.5% | 69.8%
COC(=O)Nc1ccc(-c2nc(-c3cccc(OC)c3)c(-c3ccnc(Br)c3)[nH]2)cc1 | 72.1% | 55.5% | 67% | 38.6% | 77.9% | 53.4% | 52% | 48.4% | 34.9% | 30.9%
O=S(=O)(Nc1ccc(-c2nc(-c3cccc(OCCN4CCOCC4)c3)c(-c3ccnc(Br)c3)[nH]2)cc1)c1ccccc1 | 24.8% | 50.2% | 51.5% | 20.5% | 48.2% | 27.1% | 28.2% | 53% | 15.1% | 8.11% (active)
CNCCCNc1nc2ccccc2c2c(=O)c3cc(OC)ccc3sc12 | 113% | 87.4% | 78.4% | 52.4% | 98.8% | 70.5% | 61.7% | 56.5% | 11.9% | 48.3%
N#C/C(=C\c1cccc2cnccc12)n1nnc2cccc(F)c21 | 52.8% | 24.9% | 17.7% | 41.4% | 34.4% | 16.9% | 41.5% | 67.7% | 17.6% | 26.2%
CC1=NN(c2ccc(S(=O)(=O)O)cc2)C(=O)C1N=Nc1ccc(-c2ccc(N=Nc3ccc(OS(=O)(=O)c4ccc(C)cc4)cc3)c(S(=O)(=O)O)c2)cc1 (stereo not given) | 78.8% | 107% | 93.6% | 69.8% | 97.2% | 102% | 100% | 95.2% | 67.8% | 84.3%
COc1cc(/C=C/c2ccccc2)cc(OC)c1 | 93.7% | 78.9% | 100% | 80.1% | 95.9% | 96.6% | 81.3% | 88.7% | 108% | 89.3%
COc1nc2ccc(C)cc2cc1-c1nc2c(cnn2-c2ccc(Br)cc2)c(=O)[nH]1 | 48.2% | 53.5% | 48.5% | 45.7% | 77.3% | 37.6% | 48.1% | 7.08% (active) | 17.9% | 58.9%
CCOC(=O)C1=C(N)Oc2c(sc3c(C)cccc23)C1c1ccc(OC)cc1 (stereo not given) | 22.9% | 88.5% | 39.7% | 41.5% | 110% | 34% | 5.78% (active) | 4.89% (active) | 24.3% | 29.4%
Clc1ccc(C(/C=C/c2sc(Cl)nc2Cl)=N/Nc2cc(Cl)cc(Cl)c2)cc1 | 106% | 103% | 100% | 83% | 119% | 102% | 98.2% | 101% | 94.5% | 96.6%
CCOC(=O)c1nc(Nc2ccc(C(C)=O)cc2)sc1C | 106% | 97.8% | 104% | 91.8% | 97.9% | 101% | 94.7% | 75.1% | 99.9% | 97.8%
CCOC(=O)c1[nH]c(C)c(C(=O)OCc2ccccc2C#N)c1C | 82.3% | 114% | 95% | 88.3% | 90.9% | 87.4% | 82.1% | 79.3% | 92.4% | 78.8%
Cc1c(C(=O)NCCN2CCOCC2)cn2ncnc(Oc3ccc(NC(=O)Nc4ccc(Cl)c(C(F)(F)F)c4)cc3)c12 | -20.8% (active) | 25.2% | 21.2% | 52.7% | 32.2% | 13.6% | 30.3% | -5.16% (active) | 9.09% (active) | -3.35% (active)
COc1cccc2c(=O)c3c(sc12)c(N1CCNCC1)nc1ccccc13 | 112% | 95.6% | 64.3% | 47.2% | 90.7% | 53.1% | 45.8% | 61.8% | 13.8% | -13.3% (active)
CCC12CCC[N+]3([O-])CCC4(C(=Nc5ccccc54)C(O)(C(=O)OC)C1)C23 (stereo not given) | 121% | 101% | 99.9% | 87.6% | 113% | 102% | 103% | 108% | 99.9% | 98.2%
O=c1c2cc(F)ccc2sc2c(N3CCNCC3)nc3ccccc3c12 | 103% | 72.5% | 61.7% | 28.8% | 58.8% | 7.74% (active) | -48.4% (active) | 30.3% | -27.5% (active) | -33.5% (active)
Cc1cccc(NC2=C(Cl)C(=O)c3nc(C)ccc3C2=O)c1 | -9.34% (active) | 75.7% | -71.2% (active) | -93.3% (active) | 123% | -98.3% (active) | -33.1% (active) | 42.1% | 3.19% (active) | -22.1% (active)
N#CC1=C(N)Oc2c(sc3c(Br)cccc23)C1c1ccc([N+](=O)[O-])cc1 (stereo not given) | 39.6% | 58.9% | 13.5% | 34.6% | 71.9% | 26.8% | 27.1% | -11.8% (active) | 10% | 5.93% (active)
CCCCCCCCCCCCCCCCCCOc1ccccc1CCCOP(=O)(O)OCC[N+](C)(C)C | 102% | 74.1% | 60.9% | 68.5% | 1.65% (active) | 84.5% | 43.4% | 54.1% | 34% | 33.7%
